Compounds without any hit were thinned out: in the full panel of roughly 83,000, 20% have a hit.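 Note: values are percent growth. 100 is the growth of untreated cells, values between 100 and 0 indicate rising inhibition; between -100 and 0 indicates cell death.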 A number with no mark means an inactive call.

The subject of the assay is BT-549 breast. In words: NCI-60 one-dose screen, 48 h (100 = growth as untreated, 0 = no growth, -100 = all killed). Particulars: 10 µM unless noted. The protocol:
Growth inhibition of the BT-549 human tumor cell line is measured as a screen for anti-cancer activity. Cells are grown in 96 well plates and exposed to the test compound for 48 hours. Compounds are tested at a single concentration, which is 10^-5 M for most compounds. The reported endpoint is percent growth (GI% or GIPRCNT), where numbers from 0 - 100% represent growth inhibition, and numbers from -100% - 0 represent cell death. For example, a value of 40 represents 60% growth inhibition. A value of 0 means no net growth occurred over the course of the experiment. A value of -40 indicates 40% of cells at the beginning of the experiment died by the end of the experiment. A value of -100 means all cells are dead at the end of the experiment.
NCI-60 Human Tumor Cell Lines Screen was performed using the standard one-dose NCI protocol, which is described in more detail at https://dtp.cancer.gov/discovery_development/nci-60/default.htm.
Compounds with GIPRCNT values below 10 were considered active. Activity score was based on GIPRCNT using the following formula: […]
Score is 0 for GIPRCNT values of 100 or above, 50 for GIPRCNT values of 0, and 100 for GIPRCNT values of -100.
Regarding `CC(=O)OCC1CCC(COC(C)=O)CC1` (stereo not given), the growth is 112%. For `CC1(c2ccccc2)CO1` (stereo not given) the value was 112%; for `CCOC(=O)/C(C)=C\c1ccc(OC)c(OC)c1`, 89%. Regarding `C=COC(=O)C(C)(C)C`, the growth was 89%. For `COC1OC(COC(C)=O)C(OC(C)=O)C(OC(C)=O)C1OC(C)=O` (stereo not given) the value was 101%.

On to `O=S(=O)(OCCOS(=O)(=O)c1ccccc1)c1ccccc1`, for which the growth was 86.4%.

On to `CC(CC(CCC(=O)O)(c1ccccc1)c1ccccc1)N(C)C` (stereo not given), for which the growth is 68.1%. For `N#CC1(O)CCCCC1` the value was 93.9%.

In the case of `C1Cc2onc(-c3noc4c3CCC4)c2C1`, the growth was 114%. For `Cc1ccc(S(N)(=O)=O)cc1Cl` the value was 77.9%; for `BrCc1cccc(C[P+](c2ccccc2)(c2ccccc2)c2ccccc2)c1`, 93.1%. As to `NS(=O)(=O)c1cc(=O)[nH]c(=O)[nH]1`, the growth was 107%. On to `CCOC(=O)c1c[nH][nH]c1=O`, for which the growth is 106%. With `Oc1ccc(N=Cc2ccc(OCc3ccccc3)cc2)cc1`, the growth is 84.6%.

In the case of `CCCCOC(=O)c1ccc(NC(=O)CCl)cc1`, the growth is 47.5%. For `O=[N+]([O-])c1ccc2[nH]c(=S)n(/C=C(/c3ccc(Cl)cc3Cl)S(=O)(=O)Cc3ccc(Cl)cc3Cl)c2c1`, the growth is 93.9%. In the case of `O=S(=O)(O)c1cccc2cccnc12`, the growth is 121%.

For `NC(=O)OCCO`, the growth was 94.9%. The result for `CCOC(=O)Nc1nccs1` reads 101%. The result for `Cn1/c(=N\N=C\c2ccccc2OCCO)sc2ccccc21` reads 102%; that for `O=S(=O)(O)C(C(I)I)S(=O)(=O)O`, 118%.

For `CC(C)N(C(=O)c1ccccc1)C(C)C`, the growth is 106%.

Regarding `O=C(O)Cc1ccccn1`, the growth is 101%. For `Cc1cccc(C)c1NC(=S)/N=C\c1c(O)[nH]c(=O)[nH]c1=O` the value was 93.9%; for `O=C(CC(CC(=O)c1ccccc1)c1ccccn1)c1ccccc1`, 101%. The result for `Clc1ccc(C(SCc2ccccc2)SCc2ccccc2)cc1` reads 103%; that for `Oc1ccc(CCC2CCNc3ccccc32)cc1` (stereo not given), 47.2%. For `CCOc1ccc(C(=O)NCC(C)C)cc1` the value was 98.3%; for `C=COC(=O)CCOCC(CC)CCCC` (stereo not given), 93.6%. `CC1(C)CCC(C)(C)NC(=S)N1`: the growth is 105%. The result for `COc1ccc(C(=O)/C(=N/Nc2ccccc2)c2ccc(OC)cc2)cc1` reads 103%; that for `CN(C)c1ncnc2c1cnn2C`, 99.9%. `O=C(Nc1ccccc1)c1ccco1`: the growth was 98.1%. The result for `NNC(=O)N/N=C1\C(=O)N(c2nccs2)C(=O)C(=O)C1c1nc2ccccc2s1` (stereo not given) reads 99.1%; that for `CCN(C(=O)Nc1ccccc1Cl)c1ccccc1`, 106%; that for `CCOC(=O)C(=O)CC(=O)c1ccccc1`, 109%. The result for `CCCOCc1cn[nH]n1` reads 109%; that for `COc1ccc2c(ccc[n+]2C)c1`, 113%. For `CC(C)c1ccc(C(=O)OCCCl)cc1`, the growth is 100%. The result for `CCOC(=O)CSCCC#N` reads 87.2%.

The values are drawn from PubChem BioAssay (NCI).
